Consider five compounds from PubChem BioAssay.

The source made the active and inactive calls. Unless noted, no rule for the calls is given here.

Assay [1] deals with Wnt5a (protein binding on small-molecule microarray). Nature of the assay: Wnt5a binders on small-molecule microarray, primary screen, biophysical, 635/667 nm fluorescence (AID 1142).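 Also: fluorescence read at 667 nm with signal to noise per printed feature.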 As to conditions: 635 nm fluorescence, higher = more signal.
Assay [2] is described as follows: cell viability in Huh7 cells, primary screen, cytotoxicity control for HCV replication inhibitor project, CellTiter-Glo luminescence, basal, 48 h (AID 1143).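 Also: Huh7 hepatoma cells carrying a hepatitis C replication reporter with no stimulus; test concentration not given here.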 Particulars: Huh7 HCV replicon, higher = more signal, called active from +8 up or from −8 down.
The nature of assay [3]: P. aeruginosa biofilm formation inhibitors, primary screen, PAO1 strain, BacTiter-Glo luminescence, LB-PBS (AID 1144). As to conditions: 12 h, higher = more signal.
A short description of assay [4]: CREB reporter modulators without forskolin, primary screen, cell-based, PC12, CRE-LacZ reporter, unstimulated (AID 1145). Particulars: no forskolin, luminescence, 4.5 h, higher = more signal, called active from +8 up or from −8 down.
The nature of assay [5]: CREB reporter modulators under forskolin, primary screen, cell-based, PC12, CRE-LacZ reporter, forskolin-stimulated (AID 1146).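 Also: PC12 cells with 6xCRE LacZ reporter stimulated by forskolin 10 µM; beta-galactosidase reporter signal reflecting CREB driven transcription.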 Particulars: luminescence, 4.5 h, higher = more signal, called active from +8 up or from −8 down.
Assay [6] concerns the target Streptavidin (Streptomyces avidinii) (UniProt P22629). Nature of the assay: streptavidin binders on small-molecule microarray, primary screen, artefact control for SMM compound annotation, biophysical, 635/667 nm fluorescence (AID 1147).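 Also: signal reflects streptavidin binding to arrayed compounds as a control protein.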 Particulars: streptavidin binding, higher = more signal.
A short description of assay [7]: small-molecule binders of probe aInhba, primary screen, biochemical, small-molecule microarray, 635/667 nm fluorescence (AID 1148).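 Also: score merges 667nm spot fluorescence with signal-to-noise for antibody binding to printed compounds.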 Particulars: higher = more signal.
For assay [8], the target named is Torsin-1A (Homo sapiens) (UniProt O14656). Nature of the assay: torsin A binders from cell lysate, primary screen, small-molecule microarray, wild-type, 635/667 nm (AID 1149). Particulars: COS7 hTOR1A-WT lysate, 635 nm fluorescence, higher = more signal.
Chain of Torsin-1A (Homo sapiens) (O14656 whole entry, looked up): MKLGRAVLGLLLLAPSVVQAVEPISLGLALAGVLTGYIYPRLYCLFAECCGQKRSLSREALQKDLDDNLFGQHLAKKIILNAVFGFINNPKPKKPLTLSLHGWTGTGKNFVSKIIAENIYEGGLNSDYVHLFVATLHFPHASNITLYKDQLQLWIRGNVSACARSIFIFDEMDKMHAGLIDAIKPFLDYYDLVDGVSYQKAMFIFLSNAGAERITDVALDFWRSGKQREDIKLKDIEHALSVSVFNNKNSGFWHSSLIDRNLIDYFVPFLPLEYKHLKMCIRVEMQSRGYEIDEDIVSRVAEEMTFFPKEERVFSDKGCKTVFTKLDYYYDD
Assay [9] shares this target. As to the kind of experiment: small-molecule binders of mutant TOR1A in lysate, primary screen, cell lysate, small-molecule microarray, COS7 lysate, 635/667 nm fluorescence (AID 1150).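 Also: score pools 667 nm emission and signal to noise measuring lysate protein binding.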 Particulars: COS7 hTOR1A mutant lysate, 635 nm fluorescence, higher = more signal.
Assay [10] deals with Sonic hedgehog protein (Shh). As to the kind of experiment: small-molecule binders of Shh protein, primary screen, biochemical, small-molecule microarray, 635/667 nm fluorescence (AID 1151).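 Also: Shh protein binding to compounds spotted on small-molecule microarray slides; score combines spot fluorescence intensity with signal-to-noise across triplicate slides.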 Particulars: small-molecule microarray binding, 635 nm fluorescence; higher = more signal.
Assay [11] in a line: E. coli DRC41 culture turbidity changes, primary screen, E. coli filamentation inducer project, strain DRC41, OD650, 48 h (AID 1152).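 Also: E. coli MC1000 strain DRC41 lacking acrAB efflux pump and sulA.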 Particulars: E. coli DRC41 (acrAB sulA), higher = more signal, called active from +8 up or from −8 down.
Assay [12] in a line: small-molecule binders of probe aLefty1, primary screen, biochemical, small-molecule microarray, 635/667 nm fluorescence (AID 1153).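 Also: score merges spot fluorescence with signal-to-noise ratio from the scanned slide images.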 Particulars: higher = more signal.
Assay [13] is described as follows: PSAC antagonists in infected red cells, primary screen, cell-based, P. falciparum Indochina, OD700, 1 h (AID 1154). As to conditions: P. falciparum Indochina infected RBC osmotic lysis, higher = more signal, called active from +8 up or from −8 down.
Assay [14] can be described thus: PSAC antagonists in infected red cells, primary screen, cell-based, P. falciparum Indochina, OD700, 2 h (AID 1155).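 Also: lysis reports solute entry through the parasite surface anion channel PSAC; channel blockers reduce lysis of infected cells.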 As to conditions: P. falciparum Indochina infected erythrocytes, osmotic lysis OD700; higher = more signal, called active from +8 up or from −8 down.
The nature of assay [15]: osmotic lysis modulators in infected erythrocytes, primary screen, PSAC antagonist project, cell-based, P. falciparum Indochina, OD700, 3 h (AID 1156). As to conditions: higher = more signal, called active from +8 up or from −8 down.
The nature of assay [16]: PSAC antagonists in infected red cells, primary screen, cell-based, P. falciparum Indochina, OD700, 18 h (AID 1157). Particulars: P. falciparum Indochina infected erythrocytes, osmotic lysis OD700, 18 h; higher = more signal, called active from +8 up or from −8 down.
A short description of assay [17]: modulators of S6 phosphorylation in cells, primary screen, cell-based, A549, cytoblot, luminescence, serum-stimulated (AID 1158).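 Also: serum-stimulated A549 lung adenocarcinoma cells; signal is phosphorylated S6 detected by cytoblot immunostaining with HRP secondary.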 As to conditions: A549 phospho-S6 cytoblot, 5 h, higher = more signal.
The target in assay [18] is NADPH oxidase 2 (Homo sapiens) (UniProt P04839). As to the kind of experiment: NOX2-dependent H2O2 signal modulators, primary screen, NOX inhibitor project, cell-based, HEK293-NOX2, PMA-stimulated, Amplex Red fluorescence (AID 1159). Also: test concentration not given here. As to conditions: 45 min, higher = more signal, called active from +8 up or from −8 down.
Chain of NADPH oxidase 2 (Homo sapiens) (P04839 whole entry, looked up): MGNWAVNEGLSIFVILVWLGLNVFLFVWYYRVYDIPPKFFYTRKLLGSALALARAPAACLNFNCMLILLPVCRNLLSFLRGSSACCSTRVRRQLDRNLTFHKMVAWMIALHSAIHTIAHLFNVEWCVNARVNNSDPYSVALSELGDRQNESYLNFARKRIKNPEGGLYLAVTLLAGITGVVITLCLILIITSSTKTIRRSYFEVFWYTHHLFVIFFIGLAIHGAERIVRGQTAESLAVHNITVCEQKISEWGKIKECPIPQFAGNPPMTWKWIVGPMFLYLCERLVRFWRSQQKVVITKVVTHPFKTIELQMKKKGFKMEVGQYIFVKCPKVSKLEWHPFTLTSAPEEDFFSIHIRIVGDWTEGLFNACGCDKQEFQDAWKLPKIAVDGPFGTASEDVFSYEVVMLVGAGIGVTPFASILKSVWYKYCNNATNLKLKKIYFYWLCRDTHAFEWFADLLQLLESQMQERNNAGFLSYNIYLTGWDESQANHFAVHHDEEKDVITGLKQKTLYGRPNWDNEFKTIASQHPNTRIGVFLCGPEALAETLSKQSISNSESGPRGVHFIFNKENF
Assay [19] concerns the target NADPH oxidase 4 (Homo sapiens) (UniProt Q9NPH5). As to the kind of experiment: NOX4-dependent H2O2 signal modulators, primary screen, NOX inhibitor project, cell-based, HEK293-NOX4, tetracycline-induced, Amplex Red fluorescence (AID 1160). Particulars: 45 min, higher = more signal, called active from +8 up or from −8 down.
Assay [20] addresses NADPH oxidase 5 (Homo sapiens) (UniProt Q96PH1). Nature of the assay: NOX5-dependent H2O2 signal modulators, primary screen, NOX inhibitor project, cell-based, HEK293-NOX5, Amplex Red fluorescence (AID 1161). As to conditions: HEK293-NOX5, ionomycin, 45 min, higher = more signal.

Chain of NADPH oxidase 5 (Homo sapiens) (Q96PH1 whole entry, looked up): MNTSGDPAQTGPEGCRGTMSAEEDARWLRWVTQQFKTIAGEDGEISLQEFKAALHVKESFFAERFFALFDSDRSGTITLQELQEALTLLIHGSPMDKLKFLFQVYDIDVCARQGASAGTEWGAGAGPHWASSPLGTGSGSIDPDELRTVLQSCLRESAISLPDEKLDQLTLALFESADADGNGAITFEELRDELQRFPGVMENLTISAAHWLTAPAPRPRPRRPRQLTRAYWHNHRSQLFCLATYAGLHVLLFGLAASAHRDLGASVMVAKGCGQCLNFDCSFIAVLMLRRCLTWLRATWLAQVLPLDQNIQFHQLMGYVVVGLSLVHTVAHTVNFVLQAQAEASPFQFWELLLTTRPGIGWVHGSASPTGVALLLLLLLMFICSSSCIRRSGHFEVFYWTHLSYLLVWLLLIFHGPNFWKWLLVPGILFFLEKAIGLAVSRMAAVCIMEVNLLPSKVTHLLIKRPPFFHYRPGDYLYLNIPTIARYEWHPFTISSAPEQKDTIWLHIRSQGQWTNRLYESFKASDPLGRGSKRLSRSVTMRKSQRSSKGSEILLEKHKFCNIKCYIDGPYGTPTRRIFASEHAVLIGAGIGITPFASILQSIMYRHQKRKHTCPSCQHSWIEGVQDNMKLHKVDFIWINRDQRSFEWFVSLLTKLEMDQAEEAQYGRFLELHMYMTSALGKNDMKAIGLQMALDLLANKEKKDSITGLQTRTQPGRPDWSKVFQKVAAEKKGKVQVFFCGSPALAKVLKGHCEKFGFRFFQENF
Chain of Streptavidin (Streptomyces avidinii) (P22629 whole entry, looked up): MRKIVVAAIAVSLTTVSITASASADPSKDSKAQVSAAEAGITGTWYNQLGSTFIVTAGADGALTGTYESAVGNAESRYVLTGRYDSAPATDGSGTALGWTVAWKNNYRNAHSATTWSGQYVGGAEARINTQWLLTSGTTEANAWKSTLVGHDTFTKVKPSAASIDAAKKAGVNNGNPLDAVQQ
Chain of NADPH oxidase 4 (Homo sapiens) (Q9NPH5 whole entry, looked up): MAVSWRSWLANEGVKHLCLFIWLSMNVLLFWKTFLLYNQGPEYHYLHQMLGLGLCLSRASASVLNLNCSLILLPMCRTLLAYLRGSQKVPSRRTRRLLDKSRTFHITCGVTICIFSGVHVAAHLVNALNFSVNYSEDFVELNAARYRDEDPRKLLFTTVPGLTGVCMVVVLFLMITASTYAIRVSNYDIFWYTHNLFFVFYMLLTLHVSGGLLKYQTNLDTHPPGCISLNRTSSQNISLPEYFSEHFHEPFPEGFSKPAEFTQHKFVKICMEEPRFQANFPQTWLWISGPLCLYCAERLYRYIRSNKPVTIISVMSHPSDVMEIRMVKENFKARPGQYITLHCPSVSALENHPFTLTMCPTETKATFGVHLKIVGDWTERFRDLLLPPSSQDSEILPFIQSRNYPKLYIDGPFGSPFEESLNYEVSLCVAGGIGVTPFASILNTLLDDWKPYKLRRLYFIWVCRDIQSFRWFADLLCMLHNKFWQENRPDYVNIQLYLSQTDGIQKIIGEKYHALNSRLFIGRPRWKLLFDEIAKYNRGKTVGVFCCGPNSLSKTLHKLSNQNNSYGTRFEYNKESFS

Regarding `COC(=O)CC=C[C@@H](C)[C@@H](C=NOC(C)CN1CCCc2nc(C)c(C)cc21)NS(=O)(=O)c1ccc(C)cc1` (stereo not given in full), the composite z-score is 0.448 in assay [1]; -0.176 in assay [6]; 0.0982 in assay [7]; 0.308 in the assay with Torsin-1A (Homo sapiens) [8]; 0.309 with Torsin-1A (Homo sapiens) [9]; 0.791 in assay [10]. The composite z-score in [12] was determined as 0.119. Also, the z-score in [2] was -0.214 (inactive); in [3], 1.42 (inactive); in assay [4], 0.0013 (inactive); in [5], 0.541 (inactive); in [11] it was 0.364 (inactive); in assay [13] it was 2.52 (inactive). Besides, the z-score was 0.584 (inactive) in assay [14]; 0.201 (inactive) in assay [15]; 0.49 (inactive) in [16]; -0.929 in assay [17]; -0.134 (inactive) in assay [18]; 0.283 (inactive) in assay [19]. This compound also had a z-score in [20] of -0.736.
Consider `CO[C@@H]1COC(=O)CC=C[C@H](C)[C@H](OC)COC(=O)[C@@H]2CCCN2C(=O)CC=C[C@H]1C`, for which the composite z-score in assay [1] is 0.0408; in [6] it was -0.0406; in assay [7], -0.0112; with Torsin-1A (Homo sapiens) [8], 0.719; in the assay with Torsin-1A (Homo sapiens) [9] it was 1.22; in assay [10] it was 1.83. This compound registered a composite z-score in assay [12] of -0.276. The z-score in assay [2] was -0.754 (inactive); in assay [3], 0.243 (inactive); in [4], 0.609 (inactive); in [5] it was -0.628 (inactive); in assay [11] it was -0.2 (inactive); in assay [13], 0.521 (inactive). In addition, the z-score was 0.457 (inactive) in assay [14]; -0.0249 (inactive) in assay [15]; 0.158 (inactive) in assay [16]; -0.0291 in [17]; 1.18 (inactive) in assay [18]; -0.686 (inactive) in assay [19]. The z-score in assay [20] was 0.294.
Consider `CCN1C(C)=C(C(=O)OC)[C@@H](c2ccccc2)N2C(=O)[C@](O)(C(=O)OC)CC(C(C)=O)=C12`, for which the composite z-score was 0.24 in assay [1]; -0.466 in [6]; -0.0986 in assay [7]; 0.837 with Torsin-1A (Homo sapiens) [8]; 0.153 with Torsin-1A (Homo sapiens) [9]; 0.742 in assay [10]. Further, the composite z-score in assay [12] is -0.22. The z-score in assay [2] was 0.0021 (inactive); in [3] it was -0.63 (inactive); in assay [4] it was -0.324 (inactive); in assay [5], -0.482 (inactive); in [11], -0.0844 (inactive); in assay [13] it was 0.725 (inactive). In addition, the z-score in [14] is 0.893 (inactive); in assay [15], 0.62 (inactive); in [16], 0.195 (inactive); in assay [17] it was 0.825; in [18], 0.188 (inactive); in [19], 0.724 (inactive). The same compound registered a z-score in [20] of 0.697.
For the compound `COC(=O)[C@H](C)NC(=O)CCC1CC(OC(=O)NCc2cccc3ccccc23)CC2(CCCC(COC(=O)NCc3ccccc3)O2)O1` (stereo not given in full), the composite z-score in assay [1] was determined as 0.276; in [6], 0.777; in assay [7] it was 0.0901; with Torsin-1A (Homo sapiens) [8], 0.283; with Torsin-1A (Homo sapiens) [9], 0.542; in assay [10], 1.07. For the same compound, the composite z-score in [12] amounted to 0.378. Also, the z-score in assay [2] was -1.12 (inactive); in assay [3], -1.33 (inactive); in assay [4], -0.437 (inactive); in assay [5], 0.0493 (inactive); in [11] it was -0.249 (inactive); in assay [13], 0.385 (inactive). The z-score is -0.254 (inactive) in [14]; 0.0409 (inactive) in assay [15]; 0.0533 (inactive) in [16]; 0.362 in assay [17]; 1.42 (inactive) in assay [18]; 0.73 (inactive) in assay [19]. In [20], this compound showed a z-score of 1.06.
`COC(=O)[C@@H]1CC[C@H](C)[C@@H](c2ccc(Br)cc2)N1C[C@@H](O)CN=[N+]=[N-]`: the composite z-score in assay [1] was 0.538; in assay [6], 0.398; in assay [7] it was -0.224; with Torsin-1A (Homo sapiens) [8], 0.54; with Torsin-1A (Homo sapiens) [9], -0.117; in assay [10], 0.581. For the same compound, in assay [12], the composite z-score was -0.147. Moreover, the z-score in assay [2] is -3.06 (inactive); in assay [3], -1.91 (inactive); in assay [4] it was 0.105 (inactive); in [5], -0.571 (inactive); in assay [11], -1.67 (inactive); in [13], 1.87 (inactive). For the same compound, the z-score in assay [14] is -0.514 (inactive); in assay [15], 0.27 (inactive); in [16], -0.956 (inactive); in assay [17], 1.84; in assay [18], 0.0777 (inactive); in assay [19], -1.37 (inactive). This compound also registered a z-score in assay [20] of 0.126.
